The record followed here is PubChem BioAssay (NCATS).

Each structure is given as a SMILES string. Several values for one entry are separate records, joined by “and”; a condition that tells them apart may be missing. Equal values may be shown once. Records with an inconclusive call do not appear. Entries that show only a call come without a potency. Activity calls are given as the source filed them. Unless noted, the call rests on the fitted dose curve.

Chain of Bile acid receptor (Homo sapiens) (Q96RI1 whole entry, looked up): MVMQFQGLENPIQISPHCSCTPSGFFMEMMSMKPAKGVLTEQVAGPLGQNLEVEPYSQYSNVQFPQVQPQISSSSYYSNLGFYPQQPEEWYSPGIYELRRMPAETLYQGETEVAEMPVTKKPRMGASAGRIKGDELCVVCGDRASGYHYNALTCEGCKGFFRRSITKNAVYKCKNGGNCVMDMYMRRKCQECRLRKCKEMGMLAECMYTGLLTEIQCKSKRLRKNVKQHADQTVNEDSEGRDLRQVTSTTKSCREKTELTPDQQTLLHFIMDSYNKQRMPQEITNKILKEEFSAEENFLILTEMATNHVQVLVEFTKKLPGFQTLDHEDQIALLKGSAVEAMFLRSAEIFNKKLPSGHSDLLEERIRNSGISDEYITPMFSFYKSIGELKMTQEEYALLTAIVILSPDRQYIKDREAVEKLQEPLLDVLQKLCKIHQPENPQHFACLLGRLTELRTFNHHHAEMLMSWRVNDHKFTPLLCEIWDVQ

One experiment deals with Androgen receptor (Homo sapiens) (UniProt P10275). Description: qHTS assay for small molecule agonists of androgen receptor signaling (AID 588515; active means well fitted curve in the direction sought with a large enough effect in the signal ratio, with a control signal flat; the % refers to the signal ratio). Particulars: AR-UAS-bla HEK293, beta-lactamase ratio, agonist 16 h; stronger effect = higher value. Summed up: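 EC50 and efficacy came from Hill fits of titrations (up to 92 uM) normalized to 30 nM R1881 as 100% and DMSO as 0%. Compound exposure was 16 h at 37 C on AR-UAS-bla HEK293 cells, with a 405/460/530 nm CCF4 fluorescence read.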
Chain of Androgen receptor (Homo sapiens) (P10275 whole entry, looked up): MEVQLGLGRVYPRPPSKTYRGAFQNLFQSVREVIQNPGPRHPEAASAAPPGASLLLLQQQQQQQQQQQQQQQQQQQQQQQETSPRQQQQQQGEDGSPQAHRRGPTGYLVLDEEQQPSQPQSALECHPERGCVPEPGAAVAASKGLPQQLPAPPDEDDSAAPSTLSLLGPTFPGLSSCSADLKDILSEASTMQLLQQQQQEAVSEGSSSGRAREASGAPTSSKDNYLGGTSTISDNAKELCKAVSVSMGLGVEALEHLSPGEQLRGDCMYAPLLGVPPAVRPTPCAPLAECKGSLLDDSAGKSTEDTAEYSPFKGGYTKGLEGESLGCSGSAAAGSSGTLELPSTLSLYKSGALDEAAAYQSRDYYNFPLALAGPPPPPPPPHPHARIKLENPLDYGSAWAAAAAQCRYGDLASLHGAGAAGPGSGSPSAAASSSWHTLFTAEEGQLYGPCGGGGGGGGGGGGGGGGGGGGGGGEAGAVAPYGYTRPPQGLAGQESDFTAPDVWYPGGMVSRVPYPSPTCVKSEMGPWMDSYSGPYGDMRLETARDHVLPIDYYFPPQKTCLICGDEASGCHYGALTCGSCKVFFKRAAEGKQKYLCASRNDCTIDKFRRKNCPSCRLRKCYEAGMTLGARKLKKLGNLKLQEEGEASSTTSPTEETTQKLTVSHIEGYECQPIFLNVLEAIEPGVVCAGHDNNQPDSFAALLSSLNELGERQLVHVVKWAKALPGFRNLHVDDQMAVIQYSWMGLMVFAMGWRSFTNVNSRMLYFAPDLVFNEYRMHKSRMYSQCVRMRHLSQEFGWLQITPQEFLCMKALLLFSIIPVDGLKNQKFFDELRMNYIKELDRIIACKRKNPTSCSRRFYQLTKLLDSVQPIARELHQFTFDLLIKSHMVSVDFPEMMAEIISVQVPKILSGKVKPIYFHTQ
(In qHTS, concentration-response curves come from the screen itself.)
With `Nc1c(Cl)c(Cl)c(Cl)c(Cl)c1Cl`, the activation was 1.01% (inactive).

As to `CCCCCCCCc1ccc(O)cc1`, the activation is -7.85% (inactive) and -15.7% (inactive).

As for `O=[N+]([O-])c1cc([N+](=O)[O-])c2ccccc2c1`, the activation is -1.64% (inactive).

In the case of `c1cc2ccc3cccc4ccc(c1)c2c34`, the activation was 11.6% (inactive) and 8.44% (inactive).

In the case of `Nc1ccc([N+](=O)[O-])cc1`, the activation was 7.63% (inactive).

For the compound `COC(C)(C)CCCC(C)C/C=C/C(C)=C/C(=O)OC(C)C` (centres undefined), the activation is -13.7% (inactive) and -1.74% (inactive).

As for `CC(C)(c1ccc(O)cc1)c1ccc(O)cc1`, the activation was -6.96% (inactive).

Consider `CCOP(=O)(NC(C)C)Oc1ccc(SC)c(C)c1` (centres undefined), for which the activation was 2.45% (inactive) and -12.7% (inactive).

Regarding `O=[N+]([O-])/N=C1\NCCN1Cc1ccc(Cl)nc1`, the activation was 8.09% (inactive).

Regarding `C=CC(=O)NCNC(=O)C=C`, the activation was 20.4% (inactive) and 9.02% (inactive).

For `Nc1ccc(Cl)cc1N`, the activation is -2.06% (inactive).

Turning to `CCO/N=C(\CC)C1=C(O)CC(c2c(C)cc(C)cc2C)CC1=O` (centres undefined), the activation is -1.77% (inactive).

The target is the same in the next experiment. Description: qHTS assay for small molecule antagonists of androgen receptor signaling (AID 588516; active means well fitted curve in the direction sought with a large enough effect in the signal ratio, with a control signal flat, not every such curve was filed as active; the % refers to the signal ratio). The settings on record: AR-UAS-bla HEK293, beta-lactamase ratio, antagonist mode, 16 h; series mostly up to 76.8 µM. Summed up:
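Antagonist-mode qHTS: inhibition of R1881 (10 nM)-driven beta-lactamase expression in GripTite HEK 293 cells is measured after 16 h; values are Hill-derived IC50s normalized between R1881 and DMSO wells.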
Regarding `Nc1c(Cl)c(Cl)c(Cl)c(Cl)c1Cl`, the Potency result was “inactive”.

On to `c1cc2ccc3cccc4ccc(c1)c2c34`, for which the Potency result was “inactive”.

In the case of `Nc1cccc2c(N)cccc12`, the Potency entry is “inactive”.

In the case of `COC(C)(C)CCCC(C)C/C=C/C(C)=C/C(=O)OC(C)C` (centres undefined), the Potency entry was “inactive”.

`O=[N+]([O-])/N=C1\NCCN1Cc1ccc(Cl)nc1`: the Potency result was “inactive”.

Consider `C=CC(=O)NCNC(=O)C=C`, for which the Potency result is “inactive”.

Consider `Nc1ccc(Cl)cc1N`, for which the Potency result is “inactive”.

On to `CCO/N=C(\CC)C1=C(O)CC(c2c(C)cc(C)cc2C)CC1=O` (centres undefined), for which the Potency result is “inactive”.

In the next experiment the target is Bile acid receptor (Homo sapiens) (UniProt Q96RI1). The experiment in a line: qHTS assay for small molecule antagonists of farnesoid X receptor signaling (AID 588526). The settings on record: HEK293T FXR-UAS-bla, beta-lactamase ratio, antagonist mode; series mostly up to 76.7 µM. Summed up:
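Concentration-response titrations were fitted to the Hill equation for half-maximal inhibition and maximal response, with data normalised to 50 uM chenodeoxycholic acid and DMSO control wells. Cells: FXR-UAS-bla HEK293T, dialyzed FBS.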
In the case of `Nc1ccc(N=Nc2ccccc2)cc1`, the outcome was inactive.

As for `O=C(O)COc1nc(Cl)c(Cl)cc1Cl`, the outcome was inactive.

On to `O=[N+]([O-])c1c(Cl)c(Cl)cc(Cl)c1Cl`, for which the result was inactive.

Regarding `Nc1ccc([N+](=O)[O-])cc1`, the outcome was inactive.

Turning to `Nc1ccc(Sc2ccc(N)cc2)cc1`, the outcome was inactive.

As to `CCCN(CCC)c1c([N+](=O)[O-])cc(S(N)(=O)=O)cc1[N+](=O)[O-]`, the result was inactive.

As to `CCCCC(CC)COC(=O)c1ccccc1C(=O)OCC(CC)CCCC` (centres undefined), the outcome was inactive.

As to `CCOP(=O)(NC(C)C)Oc1ccc(SC)c(C)c1` (centres undefined), the result was inactive.

For `COc1nn(CSP(=S)(OC)OC)c(=O)s1`, the outcome was inactive.

With `O=[N+]([O-])/N=C1\NCCN1Cc1ccc(Cl)nc1`, the result was inactive.

In the case of `CS(=O)(=O)c1ccc(C(=O)C2C(=O)CCCC2=O)c([N+](=O)[O-])c1`, the result was inactive.

For the compound `Nc1ccc(Cl)cc1N`, the outcome was inactive.

For `CCO/N=C(\CC)C1=C(O)CC(c2c(C)cc(C)cc2C)CC1=O` (centres undefined), the result was inactive.

For the compound `Nc1ccc([N+](=O)[O-])cc1O`, the result was inactive.
